From PubChem BioAssay (Tox21) come the findings set out here.

Assay [1] is described as follows: Nuclear factor erythroid 2-related factor 2/antioxidant responsive element (Nrf2/ARE) small molecule agonists: qHTS cell viability counter screen in human keratinocytes (AID 1919968; active = well fitted curve in the direction sought with a large enough effect in the repeat runs; an effect the other way counts as inactive or inconclusive; also: nearly all actives have a fitted effect of over 55% in size). Put shortly: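 Fluorescence read-out from CellTiter-Fluor after 1 h at 37 C. Wells held HaCaT-derived ARE-luciferase reporter cells (1,500/well) treated 23 h with DMSO-dissolved compounds. Run in the same wells as the luciferase agonist read.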
A general note: qHTS replaces the single test concentration by a dilution series.

Assay [2] concerns the target Gonadotropin-releasing hormone receptor (Homo sapiens) (UniProt P30968). As to the kind of experiment: Human gonadotropin-releasing hormone receptor (GnRHR) small molecule agonists, calcium flux assay in GnRHR-HEK293 cells (AID 1920063). Also: nearly all actives have a fitted effect of over 35% in size. Put shortly: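 Calcium-dye fluorescence, Ex/Em=480/540, recorded every 1 sec over 3 min after compound addition to GnRHR-HEK293 cells. Cells had been seeded 18 hours earlier and dye-loaded for 1 hour at 37 C. Fifteen concentrations, triplicates.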

Assay [3] has as its target KiSS-1 receptor (Homo sapiens) (UniProt Q969F8). As to the kind of experiment: Human kisspeptin (KISS1R) small molecule agonists, calcium flux assay in KISS1R-HEK293 cells (AID 1920064; active = well fitted curve in the direction sought with a large enough effect in the repeat runs; an effect the other way counts as inactive or inconclusive). In a few lines:
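Calcium flux read-out: kinetic fluorescence at Ex/Em=480/540, 1 s intervals over 3 min, after pin-tool compound addition to dye-loaded KISS1R-HEK293 cells. Fifteen concentrations, triplicates.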

A short description of assay [4]: G protein-coupled receptor (GPCR) small molecule agonists, calcium flux assay: HEK293 wild type cell line counter screen (AID 1920065). Put shortly:
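Agonist mode; 18 h seeding at 37 C, 1 h dye load at 37 C; compounds pinned from DMSO, ATP as positive control; kinetic fluorescence 480/540 nm, 3 min, 1 s reads; 15 concentrations, triplicate.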

Assay [5] in a line: p53 small molecule agonists, cell-based qHTS assay with human liver microsomes (AID 1963577).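 Also: p53 response element beta-lactamase reporter cells with liver microsomes plus NADPH.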 In a few lines:
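In this qHTS, p53 response-element beta-lactamase cells receive test compound together with a microsome/NADPH activating system (0.5 mg/mL final each) and are incubated 16 h at 37 C before LiveBLAzer fluorescence detection.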

A short description of assay [6]: p53 small molecule agonists, cell-based qHTS assay with human liver microsomes: qHTS cell viability counter screen (AID 1963579). Also: nearly all actives have a fitted effect of over 45% in size. Put shortly:
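Metabolically activated exposure: compounds, human liver microsomes and NADPH (0.5 mg/mL final apiece) were added to p53RE-bla cells seeded 5 h earlier, left 16 h at 37 C, and then assessed for viability by CellTiter-Glo luminescence.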

A short description of assay [7]: p53 small molecule agonists, cell-based qHTS assay: qHTS cell viability counter screen (AID 1963581). Also: nearly all actives have a fitted effect of over 45% in size. Put shortly: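 Cytotoxicity read-out: ATP-based luminescence (CellTiter-Glo, 30 min RT) measured in the same wells as the p53 reporter assay, HCT-116 p53RE-bla cells, 16 h compound exposure at 37 C.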
Assay [8] addresses 5-hydroxytryptamine receptor 2A (Homo sapiens) (UniProt P28223). Kind of assay: 5-hydroxytryptamine receptor 2A (HTR2A) small molecule antagonists, cell-based qHTS assay (AID 1963586). Also: nearly all actives have a fitted effect of over 45% in size. In a few lines: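 CHO cells stably expressing human HTR2A were plated for 18 h at 37 C, then loaded with calcium dye for 1 h. Compounds were preincubated 5 min at room temperature before DOI (4 nM solution) was added. Kinetic fluorescence was read for 3 min.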

Assay [9] shares this target. As to the kind of experiment: 5-hydroxytryptamine receptor 2A (HTR2A) small molecule agonists, cell-based qHTS assay (AID 1963587). Also: nearly all actives have a fitted effect of over 30% in size. Put shortly: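 CHO cells stably expressing human HTR2A, plated 18 h, loaded with calcium dye 1 h at 37 C. Agonist mode: compounds added and intracellular calcium fluorescence recorded kinetically for 2 min at 1 sec intervals.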
Assay [10] has as its target Muscarinic acetylcholine receptor M1 (Homo sapiens) (UniProt P11229). Kind of assay: Cholinergic receptor muscarinic 1 (CHRM1) small molecule antagonists, cell-based qHTS assay (AID 1963588). Also: nearly all actives have a fitted effect of over 40% in size. In a few lines: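 Compounds were tested at 15 concentrations in three independent runs. Dye-loaded CHRM1-CHO cells were exposed 5 min at room temperature before stimulation by acetylcholine added at 50nM. Intracellular calcium was read kinetically on FDSS for 3 min.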

Assay [11] has the same target. As to the kind of experiment: Cholinergic receptor muscarinic 1 (CHRM1) small molecule agonists, cell-based qHTS assay (AID 1963589). Also: nearly all actives have a fitted effect of over 35% in size. In a few lines: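 Calcium flux read-out: kinetic fluorescence at 1 sec intervals after pin-tool compound addition to dye-loaded CHRM1-CHO cells (human M1). Agonist mode; 15 concentrations tested in triplicate independent runs.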
Assay [12] is described as follows: cAMP Responsive Elements (CRE) small molecule agonists, cell-based qHTS assay (AID 1963590). In a few lines: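 Beta-lactamase reporter readout: LiveBLAzer B/G FRET substrate, 2 h at room temperature, added after 3 h compound treatment of CRE-bla HEK 293T cells at 37 C/5% CO2.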
The nature of assay [13]: cAMP Responsive Elements (CRE) small molecule antagonists, cell-based qHTS assay (AID 1963591; active = well fitted inhibition curve with a large enough effect in the signal ratio in the repeat runs, not every such curve was filed as active; the % refers to the signal ratio). In a few lines:
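HEK293T CRE-bla; 18 h preincubation; compound pin-transfer; NKH477 0.25 uM final, 3 h, 37 C; LiveBLAzer FRET substrate 2 h RT.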

In assay [14] the target is Beta-2 adrenergic receptor (Homo sapiens) (UniProt P07550). Kind of assay: Adrenergic beta2 receptor (ADRB2) small molecule antagonists, cell-based qHTS assay (AID 1963592). Also: series mostly up to about 92 µM; nearly all actives have a fitted effect of over 50% in size. Put shortly: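 Assay format: CHO-ADRB2 cells, 18-20hr seeding at 37C/5% CO2, then compound plus 1nM isoproterenol agonist mix for 0.5hr RT. Homogeneous time-resolved fluorescence cAMP detection after 1hr, expressed as 665/615 nm ratio.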

For assay [15], the target named is D(2) dopamine receptor (Homo sapiens) (UniProt P14416). As to the kind of experiment: Dopamine D2 receptor (DRD2) small molecule agonists, cell-based qHTS assay (AID 1963594). Also: nearly all actives have a fitted effect of over 35% in size. Put shortly:
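HEK293 cells stably expressing human DRD2, pre-treated with PDE inhibitor Ro20-1724 (0.1 mM final) and compound 10 min at room temperature, then stimulated with NKH477 (200nM […]) for 30 min. cAMP read by HTRF (665/620 nm).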

Assay [16] has the same target. As to the kind of experiment: Dopamine D2 receptor (DRD2) small molecule antagonists, cell-based qHTS assay (AID 1963595; active = well fitted inhibition curve with a large enough effect in the signal ratio in the repeat runs, with a control signal flat; the % refers to the signal ratio). In a few lines: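 Antagonist mode in DRD2-HEK293 cells: after compound addition with 0.1 mM Ro20-1724, cells received quinpirole (12 nM) and NKH477 (200 nM) for 30 min at room temperature; HTRF cAMP read after 1 h detection.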
A short description of assay [17]: p53 small molecule agonists, cell-based qHTS assay with rat liver microsomes: qHTS cell viability counter screen (AID 1963580). Also: nearly all actives have a fitted effect of over 45% in size. Put shortly:
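After the beta-lactamase ratio was read, CellTiter-Glo was added to the same wells and luminescence measured at 30 min; cells had been treated 16 h at 37 C with compounds, rat liver microsomes and NADPH (0.5 mg/mL final each).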

A short description of assay [18]: p53 small molecule agonists, cell-based qHTS assay (AID 1963582; active = well fitted activation curve with a large enough effect in the signal ratio in the repeat runs, not every such curve was filed as active; the % refers to the signal ratio; also: potency is read from the fitted curve at half-maximal effect). Put shortly: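 Fluorescence intensity read-out of a beta-lactamase reporter under a p53 response element. Cells were exposed to DMSO-dissolved compounds for 16 h at 37 C, then developed with FRET substrate for 2 h at RT.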
The target of assay [19] is Beta-2 adrenergic receptor (Homo sapiens) (UniProt P07550). Kind of assay: Adrenergic beta2 receptor (ADRB2) small molecule agonists, cell-based qHTS assay (AID 1963593).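 Also: CHO cells stably overexpressing human ADRB2.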 Put shortly: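 CHO cells stably over-expressing ADRB2 were plated overnight at 37C, then dosed with compounds plus a stimulation mix containing 100uM IBMX and 25uM Ro-20-1724 for 0.5hr at room temperature. cAMP was measured by HTRF competition, 1hr.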

A short description of assay [20]: p53 small molecule agonists, cell-based qHTS assay with rat liver microsomes (AID 1963578). In a few lines: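 Agonist mode in p53RE-bla reporter cells, with compounds co-incubated 16 h at 37 C alongside 0.5 mg/mL rat liver microsomes and 0.5 mg/mL NADPH (final), followed by a 2 h LiveBLAzer detection step.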

Unmarked numbers belong to inactive results. Records with an inconclusive call do not appear. Activity calls are given as the source filed them. Unless noted, calls follow the shape of the full dose curve.

Gonadotropin-releasing hormone receptor (Homo sapiens), sequence (P30968 whole entry, looked up): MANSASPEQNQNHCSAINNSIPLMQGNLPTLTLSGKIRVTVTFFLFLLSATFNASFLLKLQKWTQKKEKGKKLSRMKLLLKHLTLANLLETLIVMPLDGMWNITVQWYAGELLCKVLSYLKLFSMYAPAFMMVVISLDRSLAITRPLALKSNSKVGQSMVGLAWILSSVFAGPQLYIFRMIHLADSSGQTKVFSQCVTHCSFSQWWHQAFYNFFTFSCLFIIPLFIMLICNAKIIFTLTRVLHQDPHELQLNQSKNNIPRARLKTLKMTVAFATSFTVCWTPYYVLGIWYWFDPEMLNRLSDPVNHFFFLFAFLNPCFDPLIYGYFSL
5-hydroxytryptamine receptor 2A (Homo sapiens), sequence (P28223 whole entry, looked up): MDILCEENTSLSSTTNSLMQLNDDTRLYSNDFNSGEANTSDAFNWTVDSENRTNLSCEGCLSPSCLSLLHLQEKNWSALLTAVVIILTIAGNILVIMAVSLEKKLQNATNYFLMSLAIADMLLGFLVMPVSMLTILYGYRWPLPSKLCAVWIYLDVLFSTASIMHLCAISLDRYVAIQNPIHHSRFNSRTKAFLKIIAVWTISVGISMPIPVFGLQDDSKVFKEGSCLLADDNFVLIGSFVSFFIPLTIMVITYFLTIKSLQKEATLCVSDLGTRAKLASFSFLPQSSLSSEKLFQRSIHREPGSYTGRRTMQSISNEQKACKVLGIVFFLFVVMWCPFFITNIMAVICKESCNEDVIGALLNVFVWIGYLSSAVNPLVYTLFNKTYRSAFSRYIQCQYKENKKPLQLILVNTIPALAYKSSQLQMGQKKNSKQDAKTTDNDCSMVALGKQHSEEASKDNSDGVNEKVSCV
Beta-2 adrenergic receptor (Homo sapiens), sequence (P07550 whole entry, looked up): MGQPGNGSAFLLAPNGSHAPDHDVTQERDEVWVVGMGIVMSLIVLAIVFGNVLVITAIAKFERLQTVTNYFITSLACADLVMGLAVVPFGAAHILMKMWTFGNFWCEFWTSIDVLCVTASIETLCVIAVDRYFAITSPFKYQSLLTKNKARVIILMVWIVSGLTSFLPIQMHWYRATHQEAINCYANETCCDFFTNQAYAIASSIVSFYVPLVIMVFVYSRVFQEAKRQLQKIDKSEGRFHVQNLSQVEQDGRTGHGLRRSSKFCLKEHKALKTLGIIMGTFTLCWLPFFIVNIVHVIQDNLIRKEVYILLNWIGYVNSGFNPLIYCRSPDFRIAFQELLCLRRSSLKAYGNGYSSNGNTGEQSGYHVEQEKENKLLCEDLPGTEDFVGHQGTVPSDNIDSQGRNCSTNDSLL
Muscarinic acetylcholine receptor M1 (Homo sapiens), sequence (P11229 whole entry, looked up): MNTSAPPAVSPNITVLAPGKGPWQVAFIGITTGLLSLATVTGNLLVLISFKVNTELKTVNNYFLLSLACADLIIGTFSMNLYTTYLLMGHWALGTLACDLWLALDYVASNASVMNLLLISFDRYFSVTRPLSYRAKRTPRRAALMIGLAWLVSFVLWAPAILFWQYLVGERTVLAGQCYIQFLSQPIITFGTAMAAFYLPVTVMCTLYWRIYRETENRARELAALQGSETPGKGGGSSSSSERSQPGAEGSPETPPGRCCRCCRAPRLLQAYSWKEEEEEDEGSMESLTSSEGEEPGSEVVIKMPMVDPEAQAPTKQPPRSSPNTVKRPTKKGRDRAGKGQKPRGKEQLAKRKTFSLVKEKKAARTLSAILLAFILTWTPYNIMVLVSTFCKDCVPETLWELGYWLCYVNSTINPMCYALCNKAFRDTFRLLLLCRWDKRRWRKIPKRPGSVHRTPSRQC
D(2) dopamine receptor (Homo sapiens), sequence (P14416 whole entry, looked up): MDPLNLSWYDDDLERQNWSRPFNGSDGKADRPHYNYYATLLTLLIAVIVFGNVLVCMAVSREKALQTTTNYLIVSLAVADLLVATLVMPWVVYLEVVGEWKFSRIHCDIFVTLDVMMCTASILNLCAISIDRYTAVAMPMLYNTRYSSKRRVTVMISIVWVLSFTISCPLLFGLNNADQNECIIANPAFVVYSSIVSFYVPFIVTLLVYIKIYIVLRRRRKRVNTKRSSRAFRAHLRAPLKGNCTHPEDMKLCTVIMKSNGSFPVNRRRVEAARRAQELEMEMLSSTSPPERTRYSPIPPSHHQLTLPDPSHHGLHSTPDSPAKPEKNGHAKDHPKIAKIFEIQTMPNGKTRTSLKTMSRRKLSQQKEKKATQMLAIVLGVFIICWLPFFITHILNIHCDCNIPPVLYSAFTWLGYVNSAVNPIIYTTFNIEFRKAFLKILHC
KiSS-1 receptor (Homo sapiens), sequence (Q969F8 whole entry, looked up): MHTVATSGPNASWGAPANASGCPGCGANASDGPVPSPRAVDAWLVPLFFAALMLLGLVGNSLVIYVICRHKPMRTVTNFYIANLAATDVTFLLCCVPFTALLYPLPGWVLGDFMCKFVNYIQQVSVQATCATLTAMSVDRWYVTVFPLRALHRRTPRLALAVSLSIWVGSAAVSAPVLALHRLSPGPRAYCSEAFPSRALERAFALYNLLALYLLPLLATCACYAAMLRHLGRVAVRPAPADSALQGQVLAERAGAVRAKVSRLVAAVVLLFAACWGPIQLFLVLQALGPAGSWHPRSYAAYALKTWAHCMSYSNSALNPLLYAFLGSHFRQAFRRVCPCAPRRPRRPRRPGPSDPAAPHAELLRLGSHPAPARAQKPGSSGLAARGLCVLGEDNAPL

Regarding `O=C(CBr)OCc1ccccc1`, the Potency entry in assay [1], in assay [2], in assay [3], in assay [4], in assay [5] and in assay [6] was “inactive” in each case. In addition, the Potency entry in assay [7], in assay [8], in assay [9], in [10], in assay [11] and in [12] was “inactive” each time. For the same molecule, the Potency result in assay [13], in [14], in [15] and in [16] was “inactive” in each case.
Regarding `O=C1CC[C@@]2(O)[C@H]3Cc4ccc(O)c5c4[C@@]2(CCN3CC2CC2)[C@H]1O5`, the Potency result in assay [1], in assay [2], in assay [3], in [4], in [5] and in [6] was “inactive” throughout. Moreover, the Potency result in assay [17], in assay [7], in [18], in [12], in assay [13] and in assay [14] was “inactive” throughout. In addition, the Potency entry in [19] and in assay [16] was “inactive” in each case.
For the molecule `CCOP(O)OCC`, the Potency result in [1], in assay [2], in [3], in assay [4], in assay [6] and in assay [17] was “inactive” throughout. For the same molecule, the Potency entry in assay [7], in assay [8], in assay [9], in [10], in assay [11] and in [12] was “inactive” throughout. Besides, the Potency entry in [13], in assay [14], in assay [19], in assay [15] and in assay [16] was “inactive” each time.
As to `N#C/C=C/C#N`, the Potency entry in assay [1], in assay [2], in assay [3], in assay [4], in assay [5] and in assay [6] was “inactive” in each case. The Potency entry in assay [17], in assay [8], in assay [9], in [10], in assay [11] and in assay [12] was “inactive” in each case. Also, the Potency result in assay [14], in assay [15] and in [16] was “inactive” throughout. Moreover, in assay [18], the Potency is 30.2 µM (active).
Take `CC(=O)[O-].CC(=O)[O-].O.O.[Zn+2]`: the Potency entry in assay [1], in assay [2], in [3], in [4], in assay [6] and in [17] was “inactive” in each case. Besides, the Potency entry in assay [7], in assay [8], in assay [9], in [10], in [11] and in assay [12] was “inactive” throughout. Moreover, the Potency entry in [13], in assay [14] and in [15] was “inactive” each time.
Turning to `[Cl-].[Cl-].[Sn+2]`, the Potency entry in assay [1], in assay [2], in assay [3], in [4], in assay [6] and in assay [17] was “inactive” throughout. The Potency entry in assay [7], in assay [8], in assay [9], in assay [10], in assay [11] and in [12] was “inactive” in each case. Moreover, the Potency entry in assay [13], in assay [14], in [15] and in [16] was “inactive” in each case.
Take `O=C(O)COc1nc(Cl)c(Cl)cc1Cl`: the Potency entry in assay [1], in [2], in [3], in assay [4], in assay [5] and in assay [20] was “inactive” each time. Besides, the Potency result in assay [17], in assay [9], in assay [10] and in [11] was “inactive” each time.
For `COP(=O)(OC)SCn1c(=O)oc2cc(Cl)cnc21`, the Potency result in assay [1], in assay [2], in [3], in [4], in [5] and in [17] was “inactive” throughout. Further, the Potency result in [8], in assay [9], in assay [10], in [11], in assay [19] and in assay [15] was “inactive” each time. Further, in assay [16], the Potency entry was “inactive”.
